A selection: hits, their analogues and other compounds. The true share with any hit is near 21%.
FBPA Giardia inh – qHTS Assay for Inhibitors of Fructose-1,6-bisphosphate Aldolase from Giardia Lamblia; AID 2451, 2010; Potency, µM (doses to about 59.6 µM), without a hit: at the top dose activity, negative = inhibition, usual class: inhibitors; 290,000 tested, 0.71% active; purified Giardia FBPA; further: potency means the concentration at half of the fitted maximal effect; on the % scale 0 is the no-effect control and ±100 the full control effect; nearly all actives have a fitted effect of over 55% in size
Target sequence (A8B2U2 whole entry, looked up): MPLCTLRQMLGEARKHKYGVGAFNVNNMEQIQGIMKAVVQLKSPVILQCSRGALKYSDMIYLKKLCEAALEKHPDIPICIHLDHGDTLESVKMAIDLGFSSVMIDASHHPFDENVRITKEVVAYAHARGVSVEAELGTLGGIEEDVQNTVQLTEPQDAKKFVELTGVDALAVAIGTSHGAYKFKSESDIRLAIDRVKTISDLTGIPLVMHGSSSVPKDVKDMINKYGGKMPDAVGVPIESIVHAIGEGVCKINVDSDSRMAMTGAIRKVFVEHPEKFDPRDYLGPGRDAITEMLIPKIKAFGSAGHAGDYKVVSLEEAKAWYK
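40 nM FBPA preincubated 10 min at RT with compound (up to 57.5 uM final), then substrate plus GAPDH/TPI/NAD/arsenate coupling and diaphorase/resazurin added. Fluorescence read after 20 min at RT, 525/598 nm.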
CHX counter – Cycloheximide Counterscreen for Small Molecule Inhibitors of Shiga Toxin; cell reporter, cycloheximide protein synthesis inhibition counterscreen; max response, %; 300,000 tested, 12% active; in the data active means max response mostly above about 13%, no sharp cut-off; inactive means mostly below about 14%; further: read at 38.3 µM for the half of the compounds with a filed dose; 0% is about no effect
Pf growth 48h – Primary qHTS for delayed death inhibitors of the malarial parasite plastid, 48 hour incubation. P. falciparum luciferase growth in erythrocytes, 48 h. Potency, µM (top dose mostly 28.7 µM), for inactives: top-dose activity change, negative = inhibition, most hits filed as inhibitors. 310,000 tested, 5.9% active. AID 504832, 2011; further: potency means the concentration at half of the fitted maximal effect; on the % scale 0 is the no-effect control and ±100 the full control effect
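Luciferase-expressing parasites in RBCs, 2% Hct / 0.1% parasitemia final; RPMI 1640 + 0.5% Albumax; 37 C, 5% CO2, one generation; luminescence read-out, lower signal = inhibition.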
NS1 inh – qHTS Assay for Inhibitors of Influenza NS1 Protein Function; Potency, µM (doses to about 46.1 µM), without a hit: at the highest dose activity, positive = more growth; 270,000 tested, 0.4% active; AID 2326, 2010; calls by dose curve; further: potency means the concentration at half of the fitted maximal effect; actives are rising curves; nearly all actives have a fitted effect of over 50% in size
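In this qHTS, NS1 from influenza A is expressed in budding yeast, where it slows growth. Cells are switched from glucose to 2% galactose medium (pH 6.0, -URA), treated with compound, and growth recovery is read at OD600.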
Shiga inhibitor – A qHTS for Small Molecule Inhibitors of Shiga Toxin | Vero cells, Shiga toxin protein synthesis inhibition reporter | inhibition, % at 38.7 µM | 290,000 tested, 9.2% active | AID 2315, 2010; in the data active means inhibition mostly above about 28%, no sharp cut-off; inactive means mostly below about 43%; further: 0% is about no effect
Pf growth 96h – Primary qHTS for delayed death inhibitors of the malarial parasite plastid, 96 hour incubation; P. falciparum luciferase reporter growth, 96 h; 320,000 tested, 6.9% active; Potency, µM (top dose mostly 28.7 µM), without a hit: at the top dose activity change, negative = inhibition, most hits filed as inhibitors; further: potency means the concentration at half of the fitted maximal effect; on the % scale 0 is the no-effect control and ±100 the full control effect
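96 h incubation, 37 C, 5% CO2, of luciferase-reporter P. falciparum-infected RBCs (2% hematocrit, 0.05% parasitemia final) with test compounds; endpoint luminescence.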
The depositor's hits bear a star; ? = inconclusive; · = not tested or not shown; [ ] = remark or other dose. Unless noted, the call rests on the fitted dose curve; in most records, active means well fitted curve in the direction sought with a large enough effect; inconclusive means small, poorly fitted or top-dose-only effect, or another doubt; inactive means no such curve, though single readings can be large; an effect the other way counts as inactive or inconclusive.

SMILES | FBPA Giardia inh | CHX counter | Pf growth 48h | NS1 inh | Shiga inhibitor | Pf growth 96h
O=C(O)c1ccc(C(=O)Nc2cccc3cccnc23)cc1 | · | 9.6 | · | · | 29.5 | ·
CCOc1ccc(-c2nc(CSc3nnc(C)s3)cs2)cc1OC | -2.0% | 37.1* | 26.3% | -66.3% | 89.2* | ·
COc1ccc(CCNC(=O)c2ccc(Cl)cc2Cl)cc1 | 2.5% | 7.9 | 5.5% | -27.4% | 22.1 | ·
COc1ccc(CN2CCC(CO)(CCOc3ccccc3)CC2)cc1C | 2.0% | 7.1 | 10.4µM* | 0.8% | -2.5 | 4.1%
O=C(Nc1cccc(F)c1)C1CCCN(S(=O)(=O)c2cccc3cccnc23)C1 (stereo unspecified) | · | 0.2 | 9.28µM* | 1.9% | 8.7 | ?
O=C(Cc1cccs1)NCc1ccc(Cl)cc1Cl | 14.6% | 41.8* | -98.1% | -19.3% | 104.5* | ?
CCOC(=O)c1ccc(S(=O)(=O)N2CCC(C(=O)NCc3ccccc3OC)CC2)cc1 | · | · | ? | · | · | 8.28µM*
O=C(c1ccc(Cl)cc1)C1C2C(=O)N(c3ccccc3)C(=O)C2C2CCCN21 (stereo unspecified) | -6.7% | 0.9 | ? | -75.1% | 19.5 | 14.7µM*
COc1ccc(OC)c(N(CC(=O)NC2CCCCCC2)S(=O)(=O)c2ccc(C)cc2)c1 | · | -1.5 | ? | 9.7% | -25.4 | -27.6%
C=CCOC(=O)[C@H](O)[C@@H](O)C(=O)OCC=C | -0.5% | · | · | · | · | ·
C=CCNC(=O)c1ccc(C(=O)c2ccccc2)cc1 | 2.1% | 24.0* | 45.1% | -61.7% | 109.9* | 36.0%
O=C(CN1CCN(S(=O)(=O)c2ccc(F)c(F)c2)CC1)Nc1ccccc1C(=O)NC1CC1 | · | · | ? | · | · | -54.6%
Cc1ccccc1OCc1ccc(C(=O)N2CCOCC2)o1 | -5.7% | -3.5 | 11.5% | -7.4% | 24.5 | 4.0%
Cc1c(NC(=O)C(C)N2C(=O)NC3(CCC(C)CC3)C2=O)c(=O)n(-c2ccccc2)n1C (stereo unspecified) | 3.9% | 7.8 | 21.3% | -1.9% | 25.7 | ?
O=C(O)c1ccccc1C(=O)Nc1n[nH]c(=S)s1 | 9.98µM* | -3.0 | 2.7% | 4.0% | -6.1 | -10.4%
CCOC(=O)c1ccccc1NC(=O)Cn1cnc2c(oc3ccccc32)c1=O | 0.9% | 30.1* | 44.0% | -0.7% | 56.1* | 11.7%
COc1ccc(CC(=O)Nc2cc(C)on2)cc1 | 7.9% | 10.1 | 12.3% | -3.7% | 16.5 | 36.8%
N#Cc1c(N2CCOCC2)nsc1-c1ccc(C(F)(F)F)cc1 | -2.0% | 28.6* | 86.8% | -2.5% | 43.2 | 48.2%
COc1cccc(N2C(=O)Nc3ccc(Br)cc3C2(O)C(=O)NCCCOC(C)C)c1 (stereo unspecified) | 0.3% | -6.4 | 2.0% | 3.1% | -5.3 | ?
COc1ccc(/C=C/C(=O)NCc2cccnc2)cc1 | 6.6% | 7.7 | 12.2% | -0.8% | 8.4 | ?
O=C(CCc1ccccc1)N/N=C/c1cccc(O)c1 | 0.9% | 14.5* | -2.9% | -3.4% | 6.0 | -3.3%
CCCCC1=CC2=C(c3ccco3)C(=O)C(C)(OC(=O)c3cccs3)C(=O)C2=CO1 (stereo unspecified) | -4.2% | · | · | · | · | ·
COc1ccc(-c2csc(N=C(N)N)n2)cc1 | 3.1% | 24.9* | ? | -2.6% | 67.7* | ?
CCc1ccc(NC(=O)Cc2c(C(=O)O)n(C)c3ccccc23)cc1 | ? | 9.8 | 27.3% | · | -5.2 | 108.9%
CCCNC(=O)OC[C@@H]1O[C@H](CCO/N=C(\C)CCN2CCCc3nc(C)c(C)cc32)C=C[C@@H]1Oc1ccc(OC)cc1 | 4.2%[12.9 µM] | · | · | · | · | ·
N/C(=N\OS(=O)(=O)c1ccccc1)c1ccccn1 | 19.7% | 0.4 | 0.6% | -0.1% | -5.3 | -13.6%
c1cncc(-c2noc(CC3CCCCC3)n2)c1 | 2.6% | 41.1* | 6.0% | -7.1% | 54.5* | ·
CCC(CC)C(=O)Nc1ccc(C(=O)c2ccccc2)cc1 | 3.2% | 17.7* | 42.3% | -22.1% | 49.9* | 42.9%
OC1(c2ccccn2)COc2ccccc2O1 (stereo unspecified) | -9.0% | 23.7* | 28.8% | 6.9% | 32.4 | 86.8%

Screening data: PubChem, National Center for Advancing Translational Sciences (NCATS)
